# Experimental data reported in PubChem BioAssay (NCI).
# The panel holds about 83,000 compounds, 20% with a hit somewhere; the sample as a whole holds those more often.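 The test compound was applied at a single concentration to cells in 96-well plates for 48 hours, and percent growth was recorded.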 Unmarked numbers belong to inactive results. Calls of active or inactive are those of the source. How the source made its calls: active means growth percent below 10; inactive means the rest.
# Tested on: HL-60(TB) leukemia
# Assay: NCI-60 one-dose screen, 48 h (100 = growth as untreated, 0 = no growth, -100 = all killed)
# Settings: 10 µM unless noted
row,Compound,growth
1,N#Cc1c(-c2ccc(Cl)cc2)nc(SCc2ccc([N+](=O)[O-])cc2)nc1N1CCNCC1,-53.3% (active)
2,CCOc1ccc2nc(NC(=O)Nc3ccccc3C)sc2c1,15.3%
3,O=C(Nc1cc(C(F)(F)F)cc(C(F)(F)F)c1)Nc1ccc2oc(=O)ccc2c1,-24.3% (active)
4,COc1ccc(OC)c([C@H]2c3[nH]c4ccccc4c3C[C@H]3C(=O)N(CCCCCCC(=O)NO)CC(=O)N23)c1,91.1%
5,COc1ccc(-c2nc3ccc(-c4nnc(SCC(=O)Nc5ccc(C(=O)/C=C/c6ccc(Cl)cc6)cc5)o4)cc3[nH]2)cc1OC,88.7%
6,CC1(C)CC[C@]23CC[C@]4(C)[C@H](CC[C@@H]5[C@@]6(C)CC[C@H](NCO)C(C)(C)[C@@H]6CC[C@]54C)[C@H]2[C@H]1OC3,4.17% (active)
7,NC(=O)c1c(NC(=O)c2ccc(F)cc2F)sc2c1CCC(=O)C2,34.1%
